Laboratory results as given in ChEMBL document CHEMBL3988442, “University of Dundee, Small-Polar-MMV Screening Library” (2021).
For some of these results: Measured potencies and affinities stand elsewhere.

Key:
Set-up in all cases: scale not given: direction of the effect not stated beside the values
[1] = biological target: Protein translocase subunit SecA (Escherichia coli (strain K12)) (UniProt P10408); assay: Assay to Identify E. coli SecA ATPase Inhibitors; type: functional; details: 30 µM
Chain of Protein translocase subunit SecA (Escherichia coli (strain K12)) (P10408 whole entry): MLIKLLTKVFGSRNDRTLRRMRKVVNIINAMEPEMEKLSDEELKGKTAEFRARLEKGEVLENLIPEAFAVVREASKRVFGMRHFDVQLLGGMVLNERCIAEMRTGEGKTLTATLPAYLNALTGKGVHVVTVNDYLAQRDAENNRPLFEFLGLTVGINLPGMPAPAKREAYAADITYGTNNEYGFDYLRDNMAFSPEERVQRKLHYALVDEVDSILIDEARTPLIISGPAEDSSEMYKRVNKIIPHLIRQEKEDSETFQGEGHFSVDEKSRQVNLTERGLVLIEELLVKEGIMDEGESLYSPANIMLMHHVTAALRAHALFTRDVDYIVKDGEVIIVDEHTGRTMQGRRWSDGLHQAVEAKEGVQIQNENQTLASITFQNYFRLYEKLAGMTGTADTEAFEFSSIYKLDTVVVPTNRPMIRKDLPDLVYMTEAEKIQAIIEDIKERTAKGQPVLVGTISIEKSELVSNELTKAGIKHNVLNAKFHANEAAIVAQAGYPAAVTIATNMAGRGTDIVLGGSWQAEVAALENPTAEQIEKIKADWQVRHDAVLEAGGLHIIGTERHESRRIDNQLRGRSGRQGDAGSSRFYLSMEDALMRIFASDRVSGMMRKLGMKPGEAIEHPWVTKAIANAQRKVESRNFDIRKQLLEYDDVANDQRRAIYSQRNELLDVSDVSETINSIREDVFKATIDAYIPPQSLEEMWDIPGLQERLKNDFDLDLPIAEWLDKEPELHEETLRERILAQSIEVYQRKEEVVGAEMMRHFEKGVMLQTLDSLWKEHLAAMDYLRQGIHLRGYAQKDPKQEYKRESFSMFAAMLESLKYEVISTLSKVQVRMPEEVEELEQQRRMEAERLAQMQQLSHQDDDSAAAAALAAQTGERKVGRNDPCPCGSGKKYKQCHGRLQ

[2] = biological target: T1, Ubiquitin-activating enzyme e1, putative (Leishmania donovani (strain BPK282A1)) (UniProt E9BSI1); assay: Leishmania donovani Ubiquitin Activating Enzyme (LdE1); type: functional; details: 30 µM
T1 sequence (whole entry): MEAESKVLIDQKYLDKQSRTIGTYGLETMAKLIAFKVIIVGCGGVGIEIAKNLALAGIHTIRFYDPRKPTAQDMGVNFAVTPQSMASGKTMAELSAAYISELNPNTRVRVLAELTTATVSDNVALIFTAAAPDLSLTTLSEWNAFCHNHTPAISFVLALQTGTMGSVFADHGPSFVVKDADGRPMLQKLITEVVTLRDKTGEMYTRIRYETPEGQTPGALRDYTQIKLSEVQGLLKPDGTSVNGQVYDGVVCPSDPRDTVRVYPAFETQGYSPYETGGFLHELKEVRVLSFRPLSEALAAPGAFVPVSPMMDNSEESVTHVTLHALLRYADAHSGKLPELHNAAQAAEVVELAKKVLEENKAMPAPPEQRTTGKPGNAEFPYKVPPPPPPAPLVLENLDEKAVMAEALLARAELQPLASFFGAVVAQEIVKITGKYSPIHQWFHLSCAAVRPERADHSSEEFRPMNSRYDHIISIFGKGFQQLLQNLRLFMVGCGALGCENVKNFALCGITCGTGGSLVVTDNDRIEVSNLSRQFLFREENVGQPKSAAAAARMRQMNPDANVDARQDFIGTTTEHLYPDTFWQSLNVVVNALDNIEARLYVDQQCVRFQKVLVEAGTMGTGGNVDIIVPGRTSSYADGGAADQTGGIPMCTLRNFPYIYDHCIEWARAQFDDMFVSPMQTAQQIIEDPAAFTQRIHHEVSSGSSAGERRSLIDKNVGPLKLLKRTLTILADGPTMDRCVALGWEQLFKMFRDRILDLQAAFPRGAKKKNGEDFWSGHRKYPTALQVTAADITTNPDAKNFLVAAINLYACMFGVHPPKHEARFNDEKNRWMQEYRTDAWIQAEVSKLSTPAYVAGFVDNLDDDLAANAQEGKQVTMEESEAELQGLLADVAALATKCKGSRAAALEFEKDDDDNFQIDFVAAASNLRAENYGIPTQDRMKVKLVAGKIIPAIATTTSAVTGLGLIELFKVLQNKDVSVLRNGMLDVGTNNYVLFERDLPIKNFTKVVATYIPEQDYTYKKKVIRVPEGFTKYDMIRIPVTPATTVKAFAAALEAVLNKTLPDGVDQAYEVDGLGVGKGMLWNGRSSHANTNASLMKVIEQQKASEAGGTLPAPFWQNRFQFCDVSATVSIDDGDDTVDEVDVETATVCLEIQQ

[3] = biological target: AMP-activated protein kinase, AMPK (Homo sapiens) (UniProt P54646+O43741+P54619+Q9UGJ0+Q9Y478+Q13131+Q9UGI9); assay: AMP-dependent Kinase enzyme assay. An in vitro enzyme assay that detects ADP turnover that is directly proportional to AMPK activity. This uses naive AMPK that is activated during the assay with MK-8722; type: functional; details: 30 µM
[4] = biological target: Sialic acid-binding Ig-like lectin 9 (Homo sapiens) (UniProt Q9Y336); assay: Hs-Siglec9 ALPHAscreen SOP 20170721; details: 10 µM
Chain of Sialic acid-binding Ig-like lectin 9 (Homo sapiens) (Q9Y336 whole entry): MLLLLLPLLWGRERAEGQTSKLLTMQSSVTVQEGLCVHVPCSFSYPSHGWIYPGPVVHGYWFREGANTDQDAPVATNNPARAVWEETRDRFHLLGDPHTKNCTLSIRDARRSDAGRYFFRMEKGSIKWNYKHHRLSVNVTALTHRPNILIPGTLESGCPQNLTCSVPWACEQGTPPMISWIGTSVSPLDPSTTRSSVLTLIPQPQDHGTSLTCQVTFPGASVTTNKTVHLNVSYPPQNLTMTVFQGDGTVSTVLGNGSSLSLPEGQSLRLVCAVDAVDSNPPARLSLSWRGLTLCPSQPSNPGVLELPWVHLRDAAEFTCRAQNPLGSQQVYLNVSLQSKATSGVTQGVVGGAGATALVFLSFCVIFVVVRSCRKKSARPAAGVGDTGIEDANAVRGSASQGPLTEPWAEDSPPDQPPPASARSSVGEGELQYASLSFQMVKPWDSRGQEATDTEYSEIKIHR

Trypanosoma cruzi = assay: Trypanosoma cruzi phosphomannomutase and mannose-1-phosphate guanylyltransferase assay; type: functional; details: 10 µM
[5] = biological target: T2, Arginase-2, mitochondrial (Homo sapiens) (UniProt P78540); assay: in vitro enzyme assay to detect the production of urea directly proportional to the activity of Arginase II; type: functional; details: 33.3 µM; further: in the data most compounds retested in dose-response had high values
T2 sequence (whole entry): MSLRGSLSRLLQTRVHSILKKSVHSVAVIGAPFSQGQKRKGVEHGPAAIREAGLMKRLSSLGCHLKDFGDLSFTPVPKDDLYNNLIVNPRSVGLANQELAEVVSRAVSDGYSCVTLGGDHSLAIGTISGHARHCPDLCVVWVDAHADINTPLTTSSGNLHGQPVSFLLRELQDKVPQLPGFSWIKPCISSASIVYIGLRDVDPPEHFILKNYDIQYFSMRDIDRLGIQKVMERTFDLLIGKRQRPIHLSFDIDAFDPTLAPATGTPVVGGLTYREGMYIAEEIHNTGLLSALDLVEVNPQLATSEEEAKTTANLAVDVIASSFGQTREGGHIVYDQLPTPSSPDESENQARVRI

[6] = biological target: T3, Proteasome subunit beta (Trypanosoma cruzi) (UniProt O96673); assay: Trypanosoma cruzi proteasome chymotrypsin-like activity (TcProtChymo) assay.; further: in the data most compounds retested in dose-response had high values; type: functional; details: 9.37 µM
T3 sequence (whole entry): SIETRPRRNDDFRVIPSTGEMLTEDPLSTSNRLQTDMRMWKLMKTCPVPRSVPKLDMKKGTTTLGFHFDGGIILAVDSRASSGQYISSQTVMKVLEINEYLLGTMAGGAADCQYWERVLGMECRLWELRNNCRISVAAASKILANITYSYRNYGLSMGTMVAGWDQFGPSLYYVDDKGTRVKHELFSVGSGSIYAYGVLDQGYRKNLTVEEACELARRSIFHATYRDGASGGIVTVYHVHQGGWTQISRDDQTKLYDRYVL

Homo sapiens = species: Homo sapiens; assay: To identify inhibition of the IFN signalling (Jak-Stat) pathway via expression of an eGFP reporter gene under the control of an IFN-stimulated response element (ISRE) containing MxA promoter.; type: functional; details: 30 µM
[7] = biological target: T4, Tyrosyl-tRNA synthetase, putative (Trypanosoma cruzi (strain CL Brener)) (UniProt Q4DSP6); assay: Trypanosoma cruzi tyrosyl tRNA synthetase (TcYRS) _High Tyrosine SOP; type: functional; details: 30 µM; further: in the data most compounds retested in dose-response had high values
T4 sequence (whole entry): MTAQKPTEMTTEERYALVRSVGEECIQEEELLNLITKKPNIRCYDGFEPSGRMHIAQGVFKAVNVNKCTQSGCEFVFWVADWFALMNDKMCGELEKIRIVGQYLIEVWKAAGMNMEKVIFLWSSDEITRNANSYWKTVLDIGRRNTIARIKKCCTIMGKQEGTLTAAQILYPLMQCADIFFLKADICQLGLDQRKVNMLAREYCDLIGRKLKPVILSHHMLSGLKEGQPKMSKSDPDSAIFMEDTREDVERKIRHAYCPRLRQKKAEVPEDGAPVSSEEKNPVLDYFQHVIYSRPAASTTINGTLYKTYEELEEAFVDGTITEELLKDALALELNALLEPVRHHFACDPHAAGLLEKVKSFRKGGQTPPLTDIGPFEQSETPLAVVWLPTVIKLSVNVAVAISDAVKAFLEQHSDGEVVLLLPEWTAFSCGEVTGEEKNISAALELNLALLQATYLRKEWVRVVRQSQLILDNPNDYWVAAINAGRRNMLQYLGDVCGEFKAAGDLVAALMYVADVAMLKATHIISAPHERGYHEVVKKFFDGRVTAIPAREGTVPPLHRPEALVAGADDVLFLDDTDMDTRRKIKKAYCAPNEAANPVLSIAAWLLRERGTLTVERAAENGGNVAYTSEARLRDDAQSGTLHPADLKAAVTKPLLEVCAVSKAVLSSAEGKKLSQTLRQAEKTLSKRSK

[8] = biological target: T4, Tyrosyl-tRNA synthetase, putative (Trypanosoma cruzi (strain CL Brener)); assay: Trypanosoma cruzi tyrosyl tRNA synthetase (TcYRS) SOP; type: functional; details: 30 µM
[9] = biological target: Chromo domain-containing protein 1 (Saccharomyces cerevisiae (strain ATCC 204508 / S288c) (Baker's yeast)) (UniProt P32657); assay: ScCHD-1 Enzyme Inhibition Assay; type: functional; details: 30 µM; further: in the data most compounds retested in dose-response had high values
Chain of Chromo domain-containing protein 1 (Saccharomyces cerevisiae (strain ATCC 204508 / S288c) (Baker's yeast)) (P32657 whole entry, the tested form may be a part): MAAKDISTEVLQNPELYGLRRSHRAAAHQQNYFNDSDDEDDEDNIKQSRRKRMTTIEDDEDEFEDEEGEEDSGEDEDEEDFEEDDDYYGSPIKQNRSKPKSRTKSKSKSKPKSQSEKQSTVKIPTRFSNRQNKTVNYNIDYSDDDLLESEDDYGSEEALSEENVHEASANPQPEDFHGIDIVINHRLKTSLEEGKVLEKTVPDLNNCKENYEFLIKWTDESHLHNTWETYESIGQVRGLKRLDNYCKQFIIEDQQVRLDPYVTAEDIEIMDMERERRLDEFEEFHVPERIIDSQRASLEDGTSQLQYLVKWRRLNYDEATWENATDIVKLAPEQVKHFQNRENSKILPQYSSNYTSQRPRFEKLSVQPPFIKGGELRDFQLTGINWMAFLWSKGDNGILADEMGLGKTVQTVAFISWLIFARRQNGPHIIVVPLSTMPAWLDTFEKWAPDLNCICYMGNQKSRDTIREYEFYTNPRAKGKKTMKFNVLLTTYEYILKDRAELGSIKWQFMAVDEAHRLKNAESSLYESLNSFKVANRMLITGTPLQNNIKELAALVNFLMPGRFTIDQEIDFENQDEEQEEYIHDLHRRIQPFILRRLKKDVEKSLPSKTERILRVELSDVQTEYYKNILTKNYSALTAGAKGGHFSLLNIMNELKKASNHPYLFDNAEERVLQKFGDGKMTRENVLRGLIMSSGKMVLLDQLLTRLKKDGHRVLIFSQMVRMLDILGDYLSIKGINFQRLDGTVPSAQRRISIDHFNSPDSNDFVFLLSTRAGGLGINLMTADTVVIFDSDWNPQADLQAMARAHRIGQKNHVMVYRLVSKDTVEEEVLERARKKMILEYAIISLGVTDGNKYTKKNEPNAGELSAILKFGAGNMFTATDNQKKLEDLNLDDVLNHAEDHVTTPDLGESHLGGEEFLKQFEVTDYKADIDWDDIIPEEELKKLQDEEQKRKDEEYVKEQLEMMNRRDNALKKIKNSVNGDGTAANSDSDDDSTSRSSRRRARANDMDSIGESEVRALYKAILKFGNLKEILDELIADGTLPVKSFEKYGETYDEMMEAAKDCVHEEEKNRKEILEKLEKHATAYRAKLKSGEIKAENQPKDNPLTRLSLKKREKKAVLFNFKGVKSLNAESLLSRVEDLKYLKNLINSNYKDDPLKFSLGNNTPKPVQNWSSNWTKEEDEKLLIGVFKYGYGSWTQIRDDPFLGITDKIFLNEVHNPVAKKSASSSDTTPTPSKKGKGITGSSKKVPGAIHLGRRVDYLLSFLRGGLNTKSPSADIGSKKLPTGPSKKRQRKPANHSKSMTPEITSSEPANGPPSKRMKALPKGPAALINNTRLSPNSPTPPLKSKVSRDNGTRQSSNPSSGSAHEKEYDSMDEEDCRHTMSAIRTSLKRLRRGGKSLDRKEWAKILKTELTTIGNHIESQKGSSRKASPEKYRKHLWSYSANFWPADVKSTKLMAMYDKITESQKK

SMILES | Percent Effect [1] [%] | Percent Effect [2] [%] | Percent Effect [3] [%] | Percent Effect [4] [%] | Percent Effect (Trypanosoma cruzi) [%] | Percent Effect [5] [%] | Percent Effect [6] [%] | Percent Effect (Homo sapiens) [%] | Percent Effect [7] [%] | Percent Effect [8] [%] | Percent Effect [9] [%]
c1cnn(C2CN(Cc3nc(-c4ccsc4)no3)C2)c1 | -3.15 | -10.5 | -7.01 | 2.96 | 8.27 | 1.15 | 12.7 | -0.515 | 4.41 | 12.2 | -4.96
CC(C)CN1CCC(C(=O)Nc2cc(C(F)(F)F)c[nH]c2=O)CC1 | -7.9 | 10.4 | 4.55 | 14.9 | 6.37 | -2.13 | 1.18 | -6.76 | 5.83 | 21.9 | -10.2
CCSc1cc(C(=O)NCCC(=O)Nc2ccccn2)ccn1 | -5.48 | 2.74 | -2.02 | 1.7 | 6.27 | 0.909 | 8.16 | 15.8 | 5.38 | 17.5 | -3.9
CC(C)c1ncc2c(n1)CN(Cc1cccc(C#N)c1)CC2 | -3.01 | 0 | -28.8 | 8.37 | 4.89 | 3.06 | 5.01 | -9.04 | 5.39 | 4.88 | 2.88
Cc1ccc(CNC(c2ccccc2)c2nccn2C)cc1C (stereo unspecified) | -0.655 | 18.9 | -5.59 | 9.13 | 2.32 | -0.554 | 8.08 | 30.7 | 10.9 | 25.6 | -5.06
CCCNC(=O)Cn1nc(C(C)C)c2cnn(C(C)(C)C)c2c1=O | -3.37 | 5.48 | -13.9 | 4.27 | -0.392 | 2.27 | 16.1 | 5.42 | 8.6 | 15 | -5.95
CN(Cc1csc(-c2cccs2)n1)C(=O)CCn1ccccc1=O | -4.95 | 8 | -1.99 | 4.47 | -1.07 | 5.21 | 22.7 | 10.8 | 3.83 | 11.1 | -4.75
COc1ccc(C(CNC(=O)Nc2cn[nH]c2)N2CCOCC2)cc1 (stereo unspecified) | -3.98 | 7.79 | 3.92 | 0.747 | 4.8 | 1.05 | 15 | -2.67 | 10.5 | 25.9 | -20.4
O=C(c1ccc[nH]1)N1CCN(CC2CCOc3ccccc3C2)CC1 (stereo unspecified) | -7.81 | 1.39 | -3.67 | 14.8 | 1.07 | -1.77 | 4.04 | -2.27 | 3.16 | -7.69 | -1
CCNC(=O)Nc1ccc2c(ccn2CC(=O)N(CC)CC)c1 | -2.78 | 18.4 | -2.69 | 1.44 | -0.188 | -4.6 | 12.5 | 19.9 | 9.31 | 17.1 | -6.24
Cc1ccc(C(=O)NCCCN2CCOCC2)c(Cl)c1 | -2.82 | 2.6 | 2.57 | 5.34 | 6.79 | -2.76 | 4.33 | 18.2 | 3.23 | 11.1 | 108
